Measured values taken from PubChem BioAssay AID720648 (The Scripps Research Institute Molecular Screening Center, 2013).
Screen size: about 370,000 compounds; about 3,100 (0.84%) were called active. This excerpt belongs to a sample that is enriched for actives. Values without a mark were called inactive.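 How the source made its calls: active means inhibition above the mean of compounds lying between control limits plus 3 SD, set per campaign (cut at about 8.5% in these data); inactive means the rest.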

The molecules below were run against Disintegrin and metalloproteinase domain-containing protein 17 (Homo sapiens) (UniProt P78536) (assay: inhibition of ADAM17 peptide cleavage – biochemical, QFRET, primary screen (AID 720648;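 further: 0% = DMSO-only wells as the low control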)). Details: recombinant ADAM17, EDANS/DABCYL FRET peptide cleavage; at 6.95 µM; stronger effect = higher value.
Sequence of Disintegrin and metalloproteinase domain-containing protein 17 (Homo sapiens) (P78536 215-824 limits assumed): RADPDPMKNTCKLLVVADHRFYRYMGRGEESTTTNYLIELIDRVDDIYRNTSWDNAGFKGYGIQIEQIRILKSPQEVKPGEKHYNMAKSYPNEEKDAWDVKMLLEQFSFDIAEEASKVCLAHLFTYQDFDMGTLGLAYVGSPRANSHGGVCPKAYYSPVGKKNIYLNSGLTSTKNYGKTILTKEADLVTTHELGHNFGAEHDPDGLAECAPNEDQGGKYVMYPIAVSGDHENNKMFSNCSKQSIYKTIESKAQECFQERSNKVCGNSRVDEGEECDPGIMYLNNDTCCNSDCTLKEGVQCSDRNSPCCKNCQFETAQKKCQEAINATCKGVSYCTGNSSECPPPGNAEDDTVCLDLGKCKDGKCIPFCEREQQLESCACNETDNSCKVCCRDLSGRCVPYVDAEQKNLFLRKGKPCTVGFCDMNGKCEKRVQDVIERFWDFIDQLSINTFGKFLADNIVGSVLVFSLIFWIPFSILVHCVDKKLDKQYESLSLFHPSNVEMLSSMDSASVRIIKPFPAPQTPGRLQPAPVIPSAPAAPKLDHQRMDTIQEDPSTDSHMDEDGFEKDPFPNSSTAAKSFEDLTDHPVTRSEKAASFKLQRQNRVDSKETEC

`C[C@@H]1CN([C@H](C)CO)C(=O)c2cc(-c3ccc(F)cc3)cnc2O[C@H]1CN(C)C(=O)c1ccc(F)cc1` was tested, and the inhibition was 11.7% (active).
`O=C(CN1CCN(c2nc(-c3ccccc3)cs2)CC1)NCc1ccc2c(c1)OCO2` was tested, and the inhibition was 11.7% (active).
In the case of `COc1ccc(CC(=O)c2ccc(O)cc2O)cc1OC`, the inhibition is reported as 9.65% (active).
With `Cc1ccc(OCc2nnc(SC/C=C/c3ccccc3)n2Cc2ccco2)cc1` the inhibition was 10.7% (active).
With `Cc1ccc(-c2nnc(SCC(=O)Nc3ccc(Oc4ccccc4)cc3)n2Cc2ccco2)cc1` the inhibition was 9.36% (active).
In the case of `Cc1ccc(-c2n[nH]c(=S)n2/N=C/c2cc3c(cc2[N+](=O)[O-])OCO3)cc1`, the inhibition is reported as 8.7% (active).
In the case of `Cc1nnc(SCC(=O)Nn2cnnc2)s1`, the inhibition is reported as 8.83% (active).
In the case of `COc1cccc(CNc2nc(C(F)(F)F)nc3ccccc23)c1`, the inhibition is reported as 10.3% (active).
For `N#C/C(=C/c1ccc(N2CCCCC2)o1)C(=O)NCCc1c[nH]c2ccccc12`, the inhibition was 15.4% (active).
In the case of `Cc1ccc(C(=O)Nc2ccc(C)c(S(=O)(=O)N(C)C)c2)s1`, the inhibition is reported as 9.87% (active).
For `O=C(COC(=O)CCCSc1nc2ccccc2[nH]1)Nc1ccc(Oc2ccccc2)cc1`, the inhibition was 10.8% (active).
For `O=C(Nc1ccc(C(=O)NCc2ccccc2Cl)cc1)C1=CSCCO1`, the inhibition was 10.3% (active).
`Cc1cc(C)cc(NC(=S)NCCc2c[nH]c3ccccc23)c1` was tested, and the inhibition was 16.1% (active).
`CC(C)C(=O)Nc1cccc(NC(=S)NC(=O)C(c2ccccc2)c2ccccc2)c1` was tested, and the inhibition was 9.39% (active).
In the case of `CCc1cccc(NC(=O)COC(=O)C2CCN(c3ccc(C(F)(F)F)cn3)CC2)c1`, the inhibition is reported as 8.96% (active).

Going from `COc1ccc(-c2cnc3c(c2)C(=O)N([C@H](C)CO)C[C@@H](C)[C@H](CN(C)Cc2ccccc2)O3)cc1` to `C[C@H]1CN([C@@H](C)CO)C(=O)c2cc(-c3cccc(F)c3)cnc2O[C@@H]1CN(C)S(C)(=O)=O`, the inhibition falls from 2.22% to 1.1%.

Compared with `CCCCCN1CCCCC(NC(=O)C(C)CCC)C1=O` (stereo not drawn), `CCCCNC(=O)C[C@@H]1C(=O)N(CCc2ccc(Cl)cc2)C2=CCCC[C@]21C(=O)OCC` is higher in inhibition: -3.79% for the first, -1.53% for the second.

Compared with `Cc1ccc(-c2nc(CS(=O)(=O)CC(=O)NCc3ccc4c(c3)OCO4)c(C)o2)cc1`, `CC1(C(=O)NCc2ccc3c(c2)OCO3)CCN1CCc1ccccc1` (stereo not drawn) is higher in inhibition: -1.45% for the first, 4.37% for the second.

Compared with `Cc1ccc(-n2c(SCC(=O)Nc3cccc4ccccc34)nnc2-c2ccccn2)cc1`, `O=C(CSc1nnc(-c2ccccc2)n1Cc1ccco1)Nc1ccccc1-c1ccccc1` is higher in inhibition: 0.17% for the first, 3.73% for the second.

First: COc1ccc(C(=O)OCCN(C)C2CN(Cc3cn(Cc4cccc(C)c4)nn3)S(=O)(=O)C2)cc1OC (stereo not drawn)
Second: Cc1ccc(Cn2cc(COC(=O)N(C)Cc3ccccc3)nn2)cc1
The inhibition of the first is higher: 0% for the first, -1.03% for the second.

Compared with `CC1CCN(c2ccc(C(=O)O)cc2NS(=O)(=O)c2ccc(Br)s2)CC1`, `CCOc1ccc(CCNC(=O)COC(=O)C2CCN(c3ccc(C(F)(F)F)cn3)CC2)cc1OCC` is higher in inhibition: -2.39% for the first, -1.24% for the second.

Compared with `Clc1ccc(-n2c(COc3ccccc3)nnc2SCc2nc3ccccc3[nH]2)cc1`, `O=C(CSc1nnc(COc2ccccc2)n1Cc1ccco1)c1ccc2ccccc2c1` is higher in inhibition: 1.5% for the first, 8.38% for the second.

First: COc1ccc(C2(CNC(=O)Cc3ccc(OC)c(OC)c3)CCCC2)cc1
Second: COC(=O)[C@@]12CCCCC=C1N(CCc1ccc(Cl)cc1)C(=O)[C@H]2CC(=O)NCc1ccc(OC)c(OC)c1
The inhibition of the first is higher: 0.4% for the first, -0.2% for the second.

Going from `COc1ccc(CCNC(=O)C(=O)NCc2ccccc2C)cc1OC` to `CC(C)(C)OC(=O)NCCc1ccccc1/C=C/S(=O)(=O)NCc1ccc(F)cc1`, the inhibition rises from -2.04% to 1.57%.

First: FC(F)(F)c1cccc(NC(=S)OC2CCC23CCC(c2ccccc2)CC3)c1 (stereo not drawn)
Second: N#Cc1ccc(OC[C@@H](O)CN2CCC(C(O)(c3ccccc3)c3ccccc3)CC2)c(F)c1
The inhibition of the first is higher: 4.59% for the first, 0.92% for the second.

Compared with `C#CCNC(=O)C[C@H]1C[C@@]2(C(=O)OC)C(=C[C@H](C(C)C)O[C@@H]2C2CC2)N(Cc2ccco2)C1=O`, `COC(=O)[C@]12C[C@H](CC(=O)NCC34CC5CC(CC(C5)C3)C4)C(=O)N(Cc3ccc(Cl)cc3Cl)C1=C[C@H](COCc1ccccc1)O[C@@H]2C` is lower in inhibition: -2.14% for the first, -3.09% for the second.

Going from `O=C(CSc1nnc(-c2cccc(Cl)c2)n1Cc1ccco1)Nc1ccc(OCc2ccccc2)cc1` to `C(=C\c1ccccc1)/CSc1nnc(-c2cccnc2)n1Cc1ccco1`, the inhibition falls from 4% to -2.99%.

Compared with `O=C(NC1CCC1)c1ccc(C#Cc2cccc(F)c2)c[n+]1[O-]`, `O=C(c1ccncc1)N1CC[C@H]2[C@H](CCCN2Cc2ccc(F)cc2)C1` is higher in inhibition: -5.18% for the first, 1.14% for the second.

Compared with `CCC(=O)c1c(CC)c2n3c1=CC[C@H]3CC(Br)C=2` (stereo partly drawn), `Cc1ccc2[nH]cc(CCNC(=O)C3CCCCC3)c2c1` is higher in inhibition: -4.68% for the first, 0.5% for the second.

First: CN1[C@H](Cc2ccccc2)COc2cccc(N3CCSCC3)c2S1(=O)=O
Second: C=CCN1[C@H](CC(C)C)COc2cccc(N3CCCC3)c2S1(=O)=O
The inhibition of the first is higher: -1.43% for the first, -8.01% for the second.

Compared with `CCOc1ccc(Oc2c(Cl)cnn(-c3ccc(C)cc3)c2=O)cc1`, `CCCOc1ccc(Oc2c(Cl)cnn(Cc3cccc4ccccc34)c2=O)cc1` is lower in inhibition: -4.44% for the first, -6.8% for the second.

Compared with `Cc1ccccc1NC(=O)Cn1nnc(-c2ccccc2F)n1`, `O=C(CCS(=O)(=O)c1ccccc1)Nc1ccc(Cl)c(Cl)c1` is higher in inhibition: 1.5% for the first, 5.76% for the second.

First: CSc1ccc(C=Nn2c(-c3ccc(F)cc3)n[nH]c2=S)cc1
Second: CCOc1ccc(-c2n[nH]c(=S)n2/N=C/c2cc3c(cc2[N+](=O)[O-])OCO3)cc1
The inhibition of the first is higher: -0.62% for the first, -4.26% for the second.

Going from `COC1=C[C@H](C(=O)NCCNC(C)=O)[C@H](C)[C@@H](c2ccccc2)CC1=O` to `C=CS(=O)(=O)N(Cc1nnn(Cc2ccccc2)c1Br)[C@H](C(=O)OC)C(C)C`, the inhibition rises from -1.19% to 2.02%.

Going from `FC(F)(F)c1cccc(Cn2ccc3ccc(-c4ccc5ccn(Cc6ccccc6)c5c4)cc32)c1` to `COC(=O)c1cccc(Cn2ccc3ccc(-c4ccc5ccn(C(=O)c6ccccc6C)c5c4)cc32)c1`, the inhibition rises from -14.4% to -5.84%.

First: CC(C)(C)NC(=O)C(c1cccnc1)N(C(=O)c1cnco1)c1ccc(C(C)(C)C)cc1 (stereo not drawn)
Second: CCN(c1ccc(NC(=O)COC(=O)CCc2nc3ccccc3n2-c2ccccc2)cc1)C(C)C
The inhibition of the first is lower: -6.7% for the first, 4.08% for the second.

Going from `CCSc1nnc(SCC(=O)NNC(=O)c2ccccc2F)s1` to `O=C(CSc1nc2ccccc2s1)NN=Cc1ccc(O)cc1O`, the inhibition rises from -2.03% to 3.8%.

First: Cc1nnc(SCC(=O)NC2CCCC2)s1
Second: Cc1ccc(C(=O)NCC(=O)O)s1
The inhibition of the first is lower: -4.16% for the first, 3.71% for the second.

Compared with `CN(C(N)=NC(=O)/C=C/c1ccccc1)C(C#Cc1ccccc1)Cc1ccccc1` (stereo not drawn), `O=C(NCCCc1ccccc1)[C@H](Cc1ccccc1)NC1(C(=O)NCCc2c[nH]c3ccccc23)CCC1` is higher in inhibition: 0.96% for the first, 3.66% for the second.

Compared with `CCOC(=O)[C@]12CCCC3=C1N(CCC3)C(=O)[C@@H](CC(=O)NCC13CC4CC(CC(C4)C1)C3)C2`, `CCOC(=O)[C@]12CCCC=C1N(CCCOC)C(=O)[C@@H]2CC(=O)N1CCOCC1` is higher in inhibition: 0.7% for the first, 2.05% for the second.

Going from `COc1cccc(CNc2ncc(-c3ccccc3)n2C)c1` to `COc1cccc(CNc2nc(NCc3cccs3)nc3ccsc23)c1`, the inhibition falls from 5.33% to 0.1%.

Compared with `COCCCNC(=O)/C(C#N)=C/c1c(N2CCCCCC2)nc2ccccn2c1=O`, `O=C(COC(=O)CCc1nc2ccccc2c(=O)[nH]1)Nc1ccc(N2CCOCC2)cc1` is higher in inhibition: -451% for the first, -2.52% for the second.

First: COc1ccc(CCC(=O)OCC(=O)Nc2ccc(C)c(S(=O)(=O)N(C)C)c2)cc1
Second: Cc1ccc(S(=O)(=O)N(C)CC(=O)NCCc2c[nH]c3ccccc23)cc1
The inhibition of the first is lower: 0.46% for the first, 0.52% for the second.

Going from `C#CCCN([C@H](C(=O)OC)C(C)C)S(=O)(=O)c1ccc(F)cc1Br` to `COC(=O)C1CN(CC(C)C)CCS(=O)(=O)N1Cc1ccc(C)cc1` (stereo not drawn), the inhibition falls from 2.67% to -8.74%.

First: O=C1CC[C@@H](COc2ccc3[nH]cc(-c4ccccc4)c3c2-c2ccccc2)N1
Second: COc1ccc(CN2C/C(=C/c3ccccc3)N3C(=O)C[C@@H](c4ccccc4)N=C23)c(OC)c1
The inhibition of the first is lower: -1.86% for the first, 4.01% for the second.

Going from `C[C@@H](NC(=O)c1ccccc1OCC(=O)Nc1ccc(I)cc1)C(=O)N(C)Cc1ccccc1` to `CCCCC(=O)NNC(=S)NC(=O)C(c1ccccc1)c1ccccc1`, the inhibition falls from 2.09% to 1.95%.

Going from `CSc1ccc(CNC(=O)c2ccc(NC(=O)C3=CSCCO3)cc2)cc1` to `O=C(COC(=O)c1ccc2c(c1)OCCO2)NCc1ccccc1Cl`, the inhibition falls from 0.22% to -2.66%.

Going from `CC(CCN1CCC(C(O)(c2ccccc2)c2ccccc2)CC1)Oc1ccc(Cl)cc1` (stereo not drawn) to `CN(CCO)c1cccc2c1S(=O)(=O)N(Cc1cn(Cc3ccc(C(F)(F)F)cc3)nn1)Cc1ccccc1O2`, the inhibition falls from 4.85% to -1.94%.

First: CCCC(=O)Nc1cccc(NC(=S)NC(=O)C(C)Oc2ccc(Cl)cc2Cl)c1 (stereo not drawn)
Second: N#CCCN(C(=O)COC(=O)C1CCN(c2ccc(C(F)(F)F)cn2)CC1)c1ccc(F)cc1
The inhibition of the first is higher: 2.78% for the first, -2.71% for the second.
